Laboratory results as given in PubChem BioAssay (EPA / NIEHS).
Calls of active or inactive are those of the source. How the source made its calls: active means hit-call score of the fitted dose curve at least 0.9, where 1 is the maximum; inactive means score below 0.9.

Tests used:
[1] = APR_HepG2_NuclearSize_72hr: Apredica 72-hour HepG2 Assay for Nuclear Size (AID 2282925); conditions: high-content imaging, actives raise or lower the signal
Summary of the method: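 HepG2 cells were exposed to compounds at ten concentrations from 0.39 to 200 uM (duplicate, 0.5% DMSO final) for 72 hr. After fixation in 3.7% formaldehyde, nuclei were stained with Hoechst 33342 (2 ug/mL) and imaged at 20x.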

[2] = ATG_CRE_CIS: Attagene CIS-FACTORIAL HepG2 Assay for human cAMP Responsive Element (CRE) binding protein 3 (AID 2282926); conditions: HepG2 CRE cis-reporter, Attagene multiplexed mRNA; actives raise or lower the signal
Summary of the method: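 Transfected HepG2 were treated for 24 hours, then RNA was extracted and reporter cDNA amplified with sequence-specific primers. Labelled fragments were separated by capillary electrophoresis, and the CRE signal was fitted bidirectionally with DMSO as baseline.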

[3] = target: CCAAT/enhancer-binding protein beta (Homo sapiens) (UniProt P17676); assay: ATG_C_EBP_CIS: Attagene CIS-FACTORIAL HepG2 Assay for human CCAAT/Enhancer Binding Protein (C/EBP) beta (AID 2282927); conditions: HepG2 Attagene cis-factorial transcription factor reporter; actives raise or lower the signal
Summary of the method: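 Following a 24 h incubation with test chemical, transfected HepG2 cells yielded RNA whose reporter transcripts were quantified by RT-PCR and fluorescent capillary electrophoresis, with DMSO serving as baseline for bidirectional fitting.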

[4] = ATG_CMV_CIS: Attagene CIS-FACTORIAL HepG2 Assay for human CMV (Internal Marker) (AID 2282928); conditions: HepG2 CMV promoter reporter, transcription factor profiling; actives raise or lower the signal;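 further: endpoint acts as a background internal control marker rather than a target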
Summary of the method: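 CMV internal-marker background readout in transiently transfected HepG2 cells bearing cis-regulated reporter units. Reporter mRNA is measured 24 h after dosing by RT-PCR and capillary electrophoresis, with bidirectional fitting against DMSO.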

[5] = ATG_DR4_LXR_CIS: Attagene CIS-FACTORIAL HepG2 Assay for human Liver X Receptor (LXR), DR4 submotif (AID 2282929); conditions: HepG2 Attagene DR4 cis-reporter, mRNA transcription; actives raise or lower the signal
Summary of the method: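 Cells were transfected with multiple reporter transcription units, exposed to chemicals for 24 hours, then lysed for RNA. Reporter mRNA induction was measured by RT-PCR with capillary electrophoresis detection and fitted in both directions relative to DMSO.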

[6] = ATG_AP_1_CIS: Attagene CIS-FACTORIAL HepG2 Assay for human Activator Protein 1 (AP-1) (AID 2282931); conditions: HepG2 Attagene cis-factorial AP-1 reporter mRNA; actives raise or lower the signal
Summary of the method: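 Endogenous transcription-factor activity in human HepG2 liver cells is read through a cis-promoter reporter transcript, sampled 24 h after dosing. Detection uses RT-PCR with capillary electrophoresis; values come from bidirectional fitting relative to DMSO.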

[7] = ATG_AP_2_CIS: Attagene CIS-FACTORIAL HepG2 Assay for human Activator Protein 2 (AP-2) (AID 2282932); conditions: HepG2 AP-2 cis-reporter, Attagene transcription factor profiling; actives raise or lower the signal
Summary of the method: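 HepG2 cells were transiently transfected with multiple cis-promoter reporter transcription units and dosed for 24 h. Reporter mRNA was measured by RT-PCR with capillary electrophoresis fluorescence; bidirectional fits relative to DMSO baseline.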

[8] = ATG_BRE_CIS: Attagene CIS-FACTORIAL HepG2 Assay for human Bone Morphogenetic Protein (BMP) Response Element (BRE) (AID 2282933); conditions: HepG2 BMP response element reporter, Attagene transcription factor profiling; actives raise or lower the signal
Summary of the method: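 A HepG2 multiplex reporter system measured inducible reporter mRNA 24 h post-dosing. Detection: RT-PCR, 6-FAM primer extension, HpaI digestion, capillary electrophoresis. Activity fitted bidirectionally relative to DMSO.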

[9] = target: Retinoic acid receptor alpha (Homo sapiens) (UniProt P10276); assay: ATG_DR5_RAR_CIS: Attagene CIS-FACTORIAL HepG2 Assay for human Retinoic Acid Receptor Alpha (RARE), DR5 submotif (AID 2282934); conditions: HepG2 Attagene cis-factorial RARE DR5 reporter, mRNA; actives raise or lower the signal
Summary of the method: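 Endpoint fitted in both directions relative to DMSO as negative control. It reflects DR5 cis-element reporter mRNA induction in transiently transfected HepG2 cells, measured 24 h after dosing through RT-PCR and fluorescent capillary electrophoresis.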

[10] = target: Transcription factor E2F1 (Homo sapiens) (UniProt Q01094); assay: ATG_E2F_CIS: Attagene CIS-FACTORIAL HepG2 Assay for human E2F Transcription Factor 1 (AID 2282935); conditions: HepG2 Attagene cis-reporter, E2F reporter RNA transcripts; actives raise or lower the signal
Summary of the method: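 HepG2 cells transiently transfected with multiplexed cis-element reporter units, dosed for 24 h. Reporter mRNA measured by RT-PCR, 6-FAM primer-extension labeling, HpaI digestion and capillary electrophoresis; bidirectional fit versus DMSO baseline.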

[11] = ATG_E_Box_CIS: Attagene CIS-FACTORIAL HepG2 Assay for human Enhancer Box (E-box) (AID 2282936); conditions: HepG2 E-box cis-reporter transcription, actives raise or lower the signal
Summary of the method: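 HepG2 cells transiently transfected with multiplexed cis-element reporter units sensing endogenous transcription factor activity; 24 h compound exposure. Reporter mRNA measured by RT-PCR, 6-FAM primer extension, HpaI digestion and capillary electrophoresis; bidirectional fit versus DMSO.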

[12] = ATG_M_61_CIS: Attagene CIS-FACTORIAL HepG2 Assay for M61 Transcription Factor (Internal Marker) (AID 2282937); conditions: HepG2 Attagene CIS-FACTORIAL M61 internal marker reporter; actives raise or lower the signal
Summary of the method: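 Cells were transfected with reporter units under cis-regulatory promoters, treated with chemicals for 24 h, then lysed for RNA. Reporter transcripts were quantified by RT-PCR and capillary electrophoresis, and activity was fitted bidirectionally against DMSO.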

[13] = ATG_M_19_CIS: Attagene CIS-FACTORIAL HepG2 Assay for M19 Transcription Factor (Internal Marker) (AID 2282939); conditions: HepG2 Attagene CIS-FACTORIAL M19 internal marker reporter; actives raise or lower the signal
Summary of the method: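 Chemical-treated HepG2 (24 h) with MRTU constructs; reporter transcripts detected by fluorescent RT-PCR fragment analysis on capillary electrophoresis. Internal background marker, DMSO as baseline.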

[14] = ATG_ERE_CIS: Attagene CIS-FACTORIAL HepG2 Assay for Estrogen Response Element (ERE) (AID 2282940); conditions: HepG2 ERE cis-reporter, Attagene RNA transcript; actives raise or lower the signal
Summary of the method: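 Human liver cells (HepG2) bearing transiently transfected, promoter-regulated reporter units were exposed 24 h. Reporter mRNA induction was detected by capillary electrophoresis of labelled RT-PCR products and fitted bidirectionally to DMSO.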

[15] = target: Hepatocyte nuclear factor 3-beta (Homo sapiens) (UniProt Q9Y261); assay: ATG_FoxA2_CIS: Attagene CIS-FACTORIAL HepG2 Assay for human Forkhead box A2 (FOXA2) (AID 2282942); conditions: HepG2 cis-reporter transcription factor activity, 24 h; actives raise or lower the signal
Summary of the method: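 Endogenous transcription factor activity was read in HepG2 cells carrying transiently transfected cis-promoter reporter units. After 24 h dosing, reporter mRNA was quantified by RT-PCR and capillary electrophoresis, and values fitted bidirectionally versus DMSO.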

[16] = ATG_FoxO_CIS: Attagene CIS-FACTORIAL HepG2 Assay for human Forkhead box O (FoxO) (AID 2282943); conditions: HepG2 Attagene cis-reporter, FoxO element, mRNA; actives raise or lower the signal
Summary of the method: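 Values reflect reporter mRNA induction or loss in HepG2 cells 24 h post-dosing, fitted bidirectionally with DMSO as negative control and baseline. Detection used RT-PCR and fluorescence capillary electrophoresis.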

[17] = ATG_GATA_CIS: Attagene CIS-FACTORIAL HepG2 Assay for human GATA Binding Protein (AID 2282944); conditions: HepG2 GATA cis-element reporter, Attagene multiplex mRNA; actives raise or lower the signal
Summary of the method: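 Transfected cis-reporter HepG2 cells were treated with chemicals for 24 hours. Total RNA was then converted to cDNA, amplified with reporter-specific primers and analysed by fluorescent capillary electrophoresis, using DMSO-treated wells as baseline.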

[18] = target: Aryl hydrocarbon receptor (Homo sapiens) (UniProt P35869); assay: ATG_Ahr_CIS: Attagene CIS-FACTORIAL HepG2 Assay for human Aryl Hydrocarbon Receptor (Ahr) (AID 2282930); conditions: HepG2 AhR cis-factorial reporter transcription; actives raise or lower the signal
Summary of the method: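 Values derive from bidirectional fitting against DMSO negative control. Underlying signal: cis-element reporter mRNA in transiently transfected HepG2, harvested 24 h post-dose and measured by RT-PCR plus capillary electrophoresis.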

[19] = ATG_EGR_CIS: Attagene CIS-FACTORIAL HepG2 Assay for human Early Growth Response 1 (EGR1) (AID 2282938); conditions: HepG2 Attagene CIS-FACTORIAL EGR reporter mRNA; actives raise or lower the signal
Summary of the method: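 Endogenous TF activity in HepG2 liver cells was gauged through cis-promoter reporter constructs transiently transfected. After 24 h dosing, reporter mRNA was quantified by RT-PCR and capillary electrophoresis, and curves fitted in both directions versus DMSO.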

[20] = ATG_Ets_CIS: Attagene CIS-FACTORIAL HepG2 Assay for human Erythroblast Transformation Specific (ETS) (AID 2282941); conditions: HepG2 ETS cis-reporter transcription, actives raise or lower the signal
Summary of the method: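 HepG2 cells transfected with multiple cis-regulated reporter units measuring endogenous ETS-driven transcription, 24 h after dosing. Reporter mRNA quantified by RT-PCR with capillary electrophoresis; bidirectional fit relative to DMSO.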

Measured: AC50

Chain of Hepatocyte nuclear factor 3-beta (Homo sapiens) (Q9Y261 whole entry, looked up): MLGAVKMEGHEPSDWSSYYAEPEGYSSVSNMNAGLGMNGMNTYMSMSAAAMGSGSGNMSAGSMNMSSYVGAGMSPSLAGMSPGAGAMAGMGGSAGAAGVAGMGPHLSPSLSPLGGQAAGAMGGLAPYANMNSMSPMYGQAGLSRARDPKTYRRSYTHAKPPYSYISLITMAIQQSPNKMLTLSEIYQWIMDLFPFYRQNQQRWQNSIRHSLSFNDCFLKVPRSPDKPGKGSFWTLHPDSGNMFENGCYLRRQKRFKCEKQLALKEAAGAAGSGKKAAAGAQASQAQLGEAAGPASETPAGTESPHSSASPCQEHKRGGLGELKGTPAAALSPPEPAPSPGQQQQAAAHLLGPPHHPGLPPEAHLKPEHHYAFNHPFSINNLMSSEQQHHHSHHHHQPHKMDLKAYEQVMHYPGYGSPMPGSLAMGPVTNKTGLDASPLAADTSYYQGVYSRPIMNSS
Chain of CCAAT/enhancer-binding protein beta (Homo sapiens) (P17676 whole entry, looked up): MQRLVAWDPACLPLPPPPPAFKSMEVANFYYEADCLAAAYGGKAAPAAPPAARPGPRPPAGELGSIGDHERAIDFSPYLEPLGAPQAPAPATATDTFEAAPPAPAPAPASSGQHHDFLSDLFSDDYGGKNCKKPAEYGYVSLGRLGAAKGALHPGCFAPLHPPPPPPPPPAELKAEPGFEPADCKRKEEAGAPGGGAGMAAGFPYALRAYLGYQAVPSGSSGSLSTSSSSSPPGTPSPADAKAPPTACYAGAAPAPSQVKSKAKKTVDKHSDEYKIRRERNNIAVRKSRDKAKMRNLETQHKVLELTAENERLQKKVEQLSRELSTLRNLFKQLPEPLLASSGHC
Chain of Transcription factor E2F1 (Homo sapiens) (Q01094 whole entry, looked up): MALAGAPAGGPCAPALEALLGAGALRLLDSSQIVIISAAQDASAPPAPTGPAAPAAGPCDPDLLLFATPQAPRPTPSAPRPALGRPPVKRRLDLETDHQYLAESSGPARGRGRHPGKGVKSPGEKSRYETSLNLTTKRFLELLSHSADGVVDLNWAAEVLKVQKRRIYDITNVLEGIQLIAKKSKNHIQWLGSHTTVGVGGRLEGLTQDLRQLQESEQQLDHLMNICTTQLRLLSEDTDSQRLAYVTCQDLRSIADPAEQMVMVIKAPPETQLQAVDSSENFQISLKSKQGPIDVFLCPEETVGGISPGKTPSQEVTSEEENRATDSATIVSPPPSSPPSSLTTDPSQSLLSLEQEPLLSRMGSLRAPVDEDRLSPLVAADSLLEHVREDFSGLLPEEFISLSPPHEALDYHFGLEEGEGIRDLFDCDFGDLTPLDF
Chain of Retinoic acid receptor alpha (Homo sapiens) (P10276 whole entry, looked up): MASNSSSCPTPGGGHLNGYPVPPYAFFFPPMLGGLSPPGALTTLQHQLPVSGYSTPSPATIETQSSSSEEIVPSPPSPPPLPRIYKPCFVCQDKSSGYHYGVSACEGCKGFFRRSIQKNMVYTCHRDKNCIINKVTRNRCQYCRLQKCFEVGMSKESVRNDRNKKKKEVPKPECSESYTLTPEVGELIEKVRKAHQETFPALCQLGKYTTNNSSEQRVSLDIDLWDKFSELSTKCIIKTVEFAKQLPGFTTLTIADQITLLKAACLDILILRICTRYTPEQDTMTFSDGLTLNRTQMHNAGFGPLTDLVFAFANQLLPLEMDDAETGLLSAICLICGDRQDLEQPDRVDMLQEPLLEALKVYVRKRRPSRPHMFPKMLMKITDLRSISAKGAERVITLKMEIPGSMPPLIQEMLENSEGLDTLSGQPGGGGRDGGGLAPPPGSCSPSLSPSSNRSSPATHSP
Chain of Aryl hydrocarbon receptor (Homo sapiens) (P35869 whole entry, looked up): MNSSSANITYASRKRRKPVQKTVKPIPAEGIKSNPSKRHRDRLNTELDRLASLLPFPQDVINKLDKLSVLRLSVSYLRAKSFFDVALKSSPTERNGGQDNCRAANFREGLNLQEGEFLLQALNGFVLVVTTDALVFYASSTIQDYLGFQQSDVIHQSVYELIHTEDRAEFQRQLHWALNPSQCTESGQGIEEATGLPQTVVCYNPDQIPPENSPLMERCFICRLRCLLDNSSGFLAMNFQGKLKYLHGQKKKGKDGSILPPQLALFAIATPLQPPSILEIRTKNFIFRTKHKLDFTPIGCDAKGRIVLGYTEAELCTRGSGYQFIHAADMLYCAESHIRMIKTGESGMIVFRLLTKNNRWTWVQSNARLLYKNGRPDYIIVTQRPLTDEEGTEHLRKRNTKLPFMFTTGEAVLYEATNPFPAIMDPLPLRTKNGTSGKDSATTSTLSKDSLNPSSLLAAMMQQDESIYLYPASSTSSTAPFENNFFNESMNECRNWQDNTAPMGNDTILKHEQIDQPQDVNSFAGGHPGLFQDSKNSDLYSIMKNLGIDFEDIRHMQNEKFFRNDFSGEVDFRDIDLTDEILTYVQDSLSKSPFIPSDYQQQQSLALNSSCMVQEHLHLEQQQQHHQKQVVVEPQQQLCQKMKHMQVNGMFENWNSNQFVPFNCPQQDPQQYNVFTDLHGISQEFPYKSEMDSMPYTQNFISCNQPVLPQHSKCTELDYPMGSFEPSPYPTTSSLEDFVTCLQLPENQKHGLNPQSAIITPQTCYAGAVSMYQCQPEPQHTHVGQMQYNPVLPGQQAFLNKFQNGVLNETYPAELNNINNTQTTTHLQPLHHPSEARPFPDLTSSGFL

CCCCCCCCN(C)C
not listed: [18] | [19] | [20]
inactive: all other assays above

OC(CCl)CCl
not listed: [2] | [9] | [20]
inactive: all other assays above

CC[C@H](C)C(=O)O[C@H]1C[C@H](O)C=C2C=C[C@H](C)[C@H](CC[C@@H](O)C[C@@H](O)CC(=O)O)[C@H]21
active: [18] 68.4 µM
not listed: [2]
inactive: all other assays above
